Over roughly 39,000 sequences, “fluorescence intensity (a.u.)” has its median near 4,300; the highest 2% begin near 39,000. Shown is part of a subset that was picked to be rich in the highest values.

For this assay, the target named is T1, OsSMF1 (Oryza sativa, UniProt Q6ZLB0 1-436).
T1 sequence: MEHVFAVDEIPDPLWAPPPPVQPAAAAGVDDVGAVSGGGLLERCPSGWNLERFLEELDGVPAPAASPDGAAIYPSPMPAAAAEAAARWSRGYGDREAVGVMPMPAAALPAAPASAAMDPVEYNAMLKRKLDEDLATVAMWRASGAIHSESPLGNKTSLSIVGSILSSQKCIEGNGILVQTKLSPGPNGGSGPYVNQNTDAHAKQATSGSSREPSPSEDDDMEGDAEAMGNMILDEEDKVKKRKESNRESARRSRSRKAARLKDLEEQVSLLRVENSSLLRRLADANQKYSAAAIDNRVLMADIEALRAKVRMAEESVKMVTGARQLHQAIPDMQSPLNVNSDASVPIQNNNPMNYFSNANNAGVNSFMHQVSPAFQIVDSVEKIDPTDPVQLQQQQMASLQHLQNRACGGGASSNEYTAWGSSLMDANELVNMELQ
Put plainly: protein-binding microarray (RPBM); PBS, 2% BSA, 51.3 ng/ul salmon testes DNA, 50 uM zinc acetate, 200 nM TF, 25 C, 1 h; high values mean tight binding. The settings on record: protein: recombinant; tags: N-terminal polyhistidine and DsRed monomer fusion (pET32a); chain copies: 2; label: CyDye5-dUTP incorporated in the synthesized complementary strand; 3' TTTTT single-stranded linker to array surface; dsDNA, one strand shown. The essentials: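 A custom Agilent array was converted to double-stranded form by primer extension with Cy5-dUTP and blocked with 2% BSA. Protein at 200 nM in PBS with 2% BSA, salmon testes DNA and 50 µM zinc acetate was applied for 1 h at 25 °C, followed by washing. The proteins were polyhistidine–DsRed N-terminal fusions of transcription factors, expressed in E. coli BL21-CodonPlus and Ni–NTA-purified. The binding signal is per-feature fluorescence intensity (arbitrary units) from an Axon 4000B scanner.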
For “GGCTTAAAAGATTCGTTTCATAATTTACACGCAAACTGTACGGAGTCACCTAGTGCAG”, the binding signal is 3890 fluorescence intensity (a.u.).

Regarding “CGAGTTTAGAATCCACACCATGATTACATGTAAACAACGTCGGAGTCACCTAGTGCAG”, the binding signal was 44700 fluorescence intensity (a.u.).

For the sequence “GAAACTTTCCTACGCACAAACTTTCAACTTTTACGTCACACGGAGTCACCTAGTGCAG”, the binding signal was 3340 fluorescence intensity (a.u.).

Turning to “TTGCTGCAAATGACGTCGACATGTGCGTGGCATACCATGGCGGAGTCACCTAGTGCAG”, the binding signal is 15000 fluorescence intensity (a.u.).

“TTCAAGTCCAACCTCGGCCACATGCTCCGCCTCCGCCTCGCGGAGTCACCTAGTGCAG”: the binding signal is 3780 fluorescence intensity (a.u.).

In the case of “AAATTGAGTTGAAAATTTTCAAATCTCGACTTGAAAGTTTCGGAGTCACCTAGTGCAG”, the binding signal was 21800 fluorescence intensity (a.u.).

Consider “AGAGGAAGAGGAAGAAGAGGTCATTCCGCCACGTCCCGGACGGAGTCACCTAGTGCAG”, for which the binding signal is 7090 fluorescence intensity (a.u.).

Take “AGTACTGGATGTGACACATCCTGGTACTACGAATCTGAACCGGAGTCACCTAGTGCAG”: the binding signal is 3910 fluorescence intensity (a.u.).

As to “TTGGAAGTTTATGTGTGTAGAAAAGTTTTGATGTAATGAACGGAGTCACCTAGTGCAG”, the binding signal was 44400 fluorescence intensity (a.u.).

For the sequence “GAAGCCCTAGCCTAGGAGTGAGAGGTCCCACGTCTTCCCCCGGAGTCACCTAGTGCAG”, the binding signal is 3780 fluorescence intensity (a.u.).

For “GAGCGAGGCGAGGGTGGGGAGGCGGAGGAGGATGTCCAGGCGGAGTCACCTAGTGCAG”, the binding signal is 4580 fluorescence intensity (a.u.).

As for “ATCACTCTACTTTGTCTGTGTCATATTATAAGCTGCTTGACGGAGTCACCTAGTGCAG”, the binding signal is 5640 fluorescence intensity (a.u.).

Take “CCCCACCGACGGCGTGCAAAGCGGCCACCCAGCTCGACGCCGGAGTCACCTAGTGCAG”: the binding signal is 8120 fluorescence intensity (a.u.).

For the sequence “ATGTTTGAGCATGCAGCAAAGACAGATCTAACACTCAAGCCGGAGTCACCTAGTGCAG”, the binding signal was 3970 fluorescence intensity (a.u.).

In the case of “GCACATGACTGTGCAAACGCTGTTCCTGATCTGAGTAAGACGGAGTCACCTAGTGCAG”, the binding signal was 4170 fluorescence intensity (a.u.).

Regarding “ATGGTGGAGAAGGTGACGATGACACGAGGTGATCTGGATCCGGAGTCACCTAGTGCAG”, the binding signal is 3680 fluorescence intensity (a.u.).

Turning to “GGGCCAAATTTTATCGAGAAGATTAGACACGAGTATGGGCCGGAGTCACCTAGTGCAG”, the binding signal is 47600 fluorescence intensity (a.u.).

In the case of “ATAAAGTCCTTATCGGACACTAAACGCACTTTCCTAAAGACGGAGTCACCTAGTGCAG”, the binding signal was 39200 fluorescence intensity (a.u.).

Turning to “GTGTGCTCTTGCATACATACTTGGGCTTATCTAGCTGCGTCGGAGTCACCTAGTGCAG”, the binding signal is 5510 fluorescence intensity (a.u.).

Take “GAGCGCTGCGTGCGCGCGCGTCCGCGGCCACGCCATCCGCCGGAGTCACCTAGTGCAG”: the binding signal was 4600 fluorescence intensity (a.u.).

Take “ATAGAAACATAGCGTGACACAACATAACAAACCAATGCAACGGAGTCACCTAGTGCAG”: the binding signal is 4630 fluorescence intensity (a.u.).

Regarding “TTTTGCACACATGTATCATGCTGACGTCAGCATGACGTGGCGGAGTCACCTAGTGCAG”, the binding signal is 61200 fluorescence intensity (a.u.).

For “TGTTCCAACCCGCTCCGTGTGCTGACGTGGCATGACATGGCGGAGTCACCTAGTGCAG”, the binding signal is 44900 fluorescence intensity (a.u.).

“TCAGAGAGCTGACAGCGTGTTCAGGCCGTTCGATTTTGGTCGGAGTCACCTAGTGCAG”: the binding signal was 5030 fluorescence intensity (a.u.).

With “TCTCGCTTAATGTTTTCTTTACACATACGATGCTTTAGATCGGAGTCACCTAGTGCAG”, the binding signal was 3790 fluorescence intensity (a.u.).

With “CGTCGTGCTCGTCGACGTCGTGCACTCCGTCGCCATCGTGCGGAGTCACCTAGTGCAG”, the binding signal was 3220 fluorescence intensity (a.u.).

“GCTGCTCTCTTTCCTCTCTTCTCTCTCTGTTTTCTCTCCTCGGAGTCACCTAGTGCAG”: the binding signal was 18500 fluorescence intensity (a.u.).

Take “GTTGGAACAATTAATGTGCTGCAGGCAATAACAATCCAGTCGGAGTCACCTAGTGCAG”: the binding signal was 48700 fluorescence intensity (a.u.).

For “CTGCCCAACAAAGTCCAGAAACTTCACGACATTCAATTGCCGGAGTCACCTAGTGCAG”, the binding signal is 22600 fluorescence intensity (a.u.).

On to “TGAATTGGAGCGACCGTGAGAGGTAGCATAGAATGTCATGCGGAGTCACCTAGTGCAG”, for which the binding signal is 3270 fluorescence intensity (a.u.).

For “CAAAAGGACCATGGTGTGTGGATGACATGACTAGTGAGGCCGGAGTCACCTAGTGCAG”, the binding signal is 4650 fluorescence intensity (a.u.).

For the sequence “TGTTGATGGCGTCATTATTTACATGGTATGGTGCATTTGGCGGAGTCACCTAGTGCAG”, the binding signal is 14600 fluorescence intensity (a.u.).

Take “CTCTTCTCCACCTCAACATTTAGCCGGCTTATAGCTACTACGGAGTCACCTAGTGCAG”: the binding signal is 3960 fluorescence intensity (a.u.).

“CAGACCAGGGTTACTCTCCTCAACATTCTTAGCTCATAGACGGAGTCACCTAGTGCAG”: the binding signal is 47700 fluorescence intensity (a.u.).

“ACAGGGTTGCCAAGCTCTTACTCAACCTAAACCACCAGAACGGAGTCACCTAGTGCAG”: the binding signal was 3200 fluorescence intensity (a.u.).

Consider “TGAACCCCACATGTCAGCTTTACTACTCCCTTCTTCCCTACGGAGTCACCTAGTGCAG”, for which the binding signal is 4350 fluorescence intensity (a.u.).

Regarding “CGCGACACGACACGACACGACACGACGGCACGAGCCCACCCGGAGTCACCTAGTGCAG”, the binding signal is 4540 fluorescence intensity (a.u.).

On to “GGAAAGTGGACAATTAAATCAAGCGATGATGTGGATGTGGCGGAGTCACCTAGTGCAG”, for which the binding signal was 5830 fluorescence intensity (a.u.).

Regarding “TTCATCCTCGGCCACTCCTACGTCAAGGCCAAGAGCGGCTCGGAGTCACCTAGTGCAG”, the binding signal was 3600 fluorescence intensity (a.u.).

As for “CTCTTCAGGGAACAGAATCAAATCAGCATTTTAACTAACTCGGAGTCACCTAGTGCAG”, the binding signal was 40100 fluorescence intensity (a.u.).

Regarding “TGGCAAATCTCATCAGCAACAGGGACCTCTTGGTGTGACTCGGAGTCACCTAGTGCAG”, the binding signal is 4290 fluorescence intensity (a.u.).

In the case of “CAAATACTACATCACACAGGTCAGCAGAAATTTCACTCTTCGGAGTCACCTAGTGCAG”, the binding signal was 4100 fluorescence intensity (a.u.).

(Values after article PMC7819943, “Rice protein-binding microarrays: a tool to detect cis-acting elements near promoter regions in rice”.)
